In PubChem BioAssay AID1159580 (chemical genetic matrix, 2015):
Out of some 5,500 compounds screened, about 2,000 (36%) were called active. Roughly 18% stayed inconclusive and do not appear here. No stated cut-off is given here; in the data, active means normalized growth mostly below about 0.91 (no sharp cut-off); inconclusive means no clear call, values can overlap the other calls; inactive means mostly above about 0.92. This is one part of the list.

Experiment: chemical genetic growth profiling, strain panel (AID 1159580);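 further: tested at 20 µM; growth read once vehicle control cultures reached saturation at 30 °C; 1 = growth at the plate median or of vehicle wells; lower values mean less growth of the strain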
Conditions: S. cerevisiae deletion strains, growth OD

Measured: normalized growth

C[C@]12CCC(=O)C=C1CC[C@@H]1[C@@H]2[C@@H](O)C[C@@]2(C)[C@H]1CC[C@]2(O)C(=O)COC(=O)CCC(=O)O
inactive: locus YCL061C, strain MRC1 (second series), active compounds read low 1 | locus YDR363W, strain ESC2, active compounds read low 1 | locus YER002W, strain NOP16, active compounds read low 0.982 | locus YGR078C, strain PAC10, active compounds read low 1.01 | locus YNL175C, strain NOP13, active compounds read low 1.01 | locus YNL197C, strain WHI3, active compounds read low 1.01 | locus YNL224C, strain SQS1, active compounds read low 0.994 | locus YNL322C, strain KRE1, active compounds read low 0.996 | locus YOR083W, strain WHI5 (second series), active compounds read low 0.972 | locus YPL241C, strain CIN2, active compounds read low 0.999
active: locus YAL040C, strain CLN3, active compounds read low 1.11 [resistant]
